Bioassay records (PubChem BioAssay)
Pf growth 96h: inhibits malaria parasite growth, 96 h; 320,000 tested, 6.9% active; P. falciparum luciferase reporter growth, 96 h; Potency, µM (series often up to 28.7 µM), inactives show at the top dose activity change, negative = inhibition, most hits filed as inhibitors; AID 504834; further: potency means the concentration at half of the fitted maximal effect; on the % scale 0 is the no-effect control and ±100 the full control effect
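Compounds incubated with erythrocytes infected by luciferase-expressing P. falciparum (2% hematocrit, 0.05% parasitemia final) for 96 hours, 37 C in 5% CO2. Growth inhibition scored as decreased luciferase luminescence.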
AMA1 RON2 block: inhibitors of Plasmodium falciparum AMA1-RON2 interaction; AlphaScreen AMA1-biotinylated RON2 peptide binding; Potency, µM (doses to about 58.2 µM), for the others: top-dose activity change, negative = inhibition, hits mostly inhibitors; 360,000 tested, 0.2% active; AID 720542;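 further: potency means the concentration at half of the fitted maximal effect; 0% = vehicle wells and -100% = peptide control; nearly all actives have a fitted effect of over 45% in size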
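AMA1 (3D7) with his tag at 25 nM final met compounds first, then biotinylated RON2 peptide at 25 nM; detection used donor plus acceptor beads, 10 µg/mL apiece, read by AlphaScreen after 30 min at room temperature.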
Pf growth 48h: inhibits P. falciparum growth in the first generation, 48 h. P. falciparum luciferase growth in erythrocytes, 48 h. Potency, µM (top dose mostly 28.7 µM), for the others: at the highest dose activity change, negative = inhibition, hits mostly inhibitors. 310,000 tested, 5.9% active. AID 504832; further: potency means the concentration at half of the fitted maximal effect; on the % scale 0 is the no-effect control and ±100 the full control effect
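Here the parasites carry a stable luciferase gene and grow inside erythrocytes in Albumax-based RPMI medium with compound for one erythrocytic cycle. Activity is scored as loss of luminescent signal.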
Cycloheximide cs: affects cycloheximide protein synthesis inhibition readout, counter-screen; cell reporter, cycloheximide protein synthesis inhibition counterscreen; max response, %; 300,000 tested, 12% active; AID 2314; in the data active means max response mostly above about 13%, no sharp cut-off; inactive means mostly below about 14%; further: read at 38.3 µM for the half of the compounds with a filed dose; 0% is about no effect
Shiga inhibitor: inhibitors of Shiga toxin in Vero cells | inhibition, % at 38.7 µM | Vero cells, Shiga toxin protein synthesis inhibition reporter | 290,000 tested, 9.2% active | AID 2315; in the data active means inhibition mostly above about 28%, no sharp cut-off; inactive means mostly below about 43%; further: 0% is about no effect
SARS PLP yeast: SARS-CoV PLP inhibition in yeast; S. cerevisiae expressing SARS-CoV PLpro, growth rescue; Potency, µM (highest dose often 32.9 µM), inactives show top-dose activity, positive = growth rescue, most hits filed as activators; 330,000 tested, 0.19% active; AID 485353; calls by dose curve; further: potency means the concentration at half of the fitted maximal effect; 0% is about no effect; nearly all actives have a fitted effect of over 55% in size
An asterisk follows results filed as active. This is a sample that favours compounds with a hit; in the whole collection about 19% have one here. Unless noted, the call rests on the fitted dose curve; in most records, active means well fitted curve in the direction sought with a large enough effect; inconclusive means small, poorly fitted or top-dose-only effect, or another doubt; inactive means no such curve, though single readings can be large; an effect the other way counts as inactive or inconclusive.

What do the screens show for `COc1ccc(CNc2nc(-c3cccnc3)nn2C(=O)C(C)C)cc1`?
Pf growth 96h: -17.4%; AMA1 RON2 block: -14.3%; Pf growth 48h: inconclusive; Cycloheximide cs: 3.9; Shiga inhibitor: 10.9; SARS PLP yeast: -1.0%

Results for Cn1cnnc1Sc1ccc(C(=O)OCC(=O)Nc2cc(Cl)cc(Cl)c2)cc1[N+](=O)[O-] ?
Pf growth 96h: -10.5%; AMA1 RON2 block: -13.4%; Pf growth 48h: 10.7%; Cycloheximide cs: -5.8; Shiga inhibitor: -14.6; SARS PLP yeast: 7.1%

What do the screens show for `Clc1ccc(CO/N=C(\Cn2ccnc2)c2ccc(Cl)cc2Cl)c(Cl)c1`?
Pf growth 96h: 1.9µM*; Pf growth 48h: 4.26µM*

What do the screens show for `Cc1ccc2[nH]c3c(=O)n(CC(=O)N4CCN(C)CC4)ncc3c2c1`?
Pf growth 96h: 7.38µM*; AMA1 RON2 block: -7.1%; Pf growth 48h: 45.5%; Cycloheximide cs: 1.2; Shiga inhibitor: -9.3

How did COC(=O)C1=C(c2ccc(F)cc2F)C[C@@H]2CC[C@H]1N2C(=O)NCC1CC1 do in these assays?
Pf growth 96h: 39.2%; AMA1 RON2 block: -0.9%; Pf growth 48h: 23.7%; SARS PLP yeast: -6.3%

Results for O=C(O)c1cccnc1SCc1cccc(Br)c1 ?
Pf growth 96h: -7.9%; AMA1 RON2 block: -9.9%; Pf growth 48h: 1.65µM*; Cycloheximide cs: 13.3; Shiga inhibitor: -6.6; SARS PLP yeast: -3.2%

Results for CCNC(=O)NC(=O)C(C)Sc1nc2cc(C(=O)OC)ccc2c(=O)n1-c1ccccc1 (stereo not drawn) ?
Pf growth 96h: 78.5%; AMA1 RON2 block: -2.1%; Pf growth 48h: 20.5%; Cycloheximide cs: -2.7; Shiga inhibitor: -14.0; SARS PLP yeast: 3.3%

What do the screens show for `O=c1[nH][nH]c(=S)n1-c1ccccc1C(F)(F)F`?
Pf growth 96h: 60.7%; Pf growth 48h: -8.8%; Cycloheximide cs: -0.7; Shiga inhibitor: 10.2; SARS PLP yeast: 0.9%

What do the screens show for `NC(=O)c1ccsc1NC(=O)c1cccs1`?
AMA1 RON2 block: 9.4%

What do the screens show for `Cc1ccc(N=C2N=C(N)c3ccccc32)cc1C`?
AMA1 RON2 block: -21.3%

How did CCc1cccc(NC(=O)c2cccc(S(=O)(=O)N3CCN(C)CC3)c2)c1 do in these assays?
Pf growth 96h: -6.4%; AMA1 RON2 block: -2.5%; Pf growth 48h: 10.0%; Cycloheximide cs: -6.4; Shiga inhibitor: -14.8; SARS PLP yeast: -0.7%

Results for O=C([O-])c1ccccc1-[n+]1c(-c2ccccc2)cc(-c2ccccc2)cc1-c1ccccc1 ?
Pf growth 96h: 4.65µM*; AMA1 RON2 block: -12.9%; Pf growth 48h: 11.7µM*; SARS PLP yeast: -1.4%

What do the screens show for `Cc1c(NC(=S)Nc2ccc(Cl)cc2)c(=O)n(-c2ccccc2)n1C`?
Pf growth 96h: 9.1%; AMA1 RON2 block: 0.4%; Pf growth 48h: -2.2%; Cycloheximide cs: -2.5; Shiga inhibitor: 9.5; SARS PLP yeast: -1.0%

Results for CCN=c1scc(-c2ccco2)n1/N=C/c1ccc(OC)c(O)c1 ?
Pf growth 96h: 119.0%; AMA1 RON2 block: inconclusive; Pf growth 48h: 16.7%; Cycloheximide cs: 53.9*; Shiga inhibitor: 138.9*

Results for COC(=O)C1=C(c2ccc(-c3ccccc3)c(F)c2)C[C@@H]2CC[C@H]1N2C(=O)NC1Cc2ccccc2C1 ?
Pf growth 96h: inconclusive; AMA1 RON2 block: -7.0%; Pf growth 48h: 9.28µM*; SARS PLP yeast: 2.7%

How did O=C(Cn1ncc2c([nH]c3ccccc32)c1=O)N1CCN(c2ccccn2)CC1 do in these assays?
Pf growth 96h: 1.31µM*; AMA1 RON2 block: 10.5%; Pf growth 48h: -13.6%; Cycloheximide cs: -0.4; Shiga inhibitor: -4.5; SARS PLP yeast: -1.3%

What do the screens show for `Cc1c(N(C)C)nc2ccccc2c1N`?
Pf growth 96h: 20.4%; AMA1 RON2 block: 5.2%; Pf growth 48h: 7.3%; Cycloheximide cs: -4.8; Shiga inhibitor: -11.3; SARS PLP yeast: 0.1%

Results for CC(=O)c1ccc(NC(=O)CCOc2cc(C)ccc2C)cc1 ?
Pf growth 96h: 50.3%; AMA1 RON2 block: -15.4%; Pf growth 48h: 28.5%; Cycloheximide cs: 41.3*; Shiga inhibitor: 115.1*; SARS PLP yeast: -3.9%

Results for CCCCCCCC/C=C\CCCCCCCC(=O)NCCc1ccc(O)c(O)c1 ?
Pf growth 96h: inconclusive; AMA1 RON2 block: -3.7%; Pf growth 48h: 10.4µM*

How did COc1ccc(CNC(=O)CCCn2nc(C)c([N+](=O)[O-])c2C)cc1OC do in these assays?
Pf growth 96h: 172.8%; AMA1 RON2 block: 0.7%; Pf growth 48h: -41.5%; Cycloheximide cs: 47.1*; Shiga inhibitor: 188.8*; SARS PLP yeast: 6.4%

What do the screens show for `CCN1C(=S)SC(=O)C1=C1C=C(C)N(CCOC)C(C)=C1`?
Pf growth 96h: inconclusive; Pf growth 48h: 238.4%; Cycloheximide cs: 44.2*; Shiga inhibitor: 106.7*; SARS PLP yeast: 0.3%

How did CCC(=O)N1CCc2cc(OC)c(OC)cc2C1COc1ccc(C(=O)OC)cc1 (stereo not drawn) do in these assays?
Pf growth 96h: inconclusive; AMA1 RON2 block: -14.2%; Pf growth 48h: 10.4µM*; Cycloheximide cs: -1.2; Shiga inhibitor: -8.7; SARS PLP yeast: 26.6%

What do the screens show for `O=C(COc1ccc([N+](=O)[O-])cc1Cl)NCC1CCCO1` (stereo not drawn)?
Pf growth 96h: 59.2%; AMA1 RON2 block: -15.4%; Pf growth 48h: 1.8%; Cycloheximide cs: 15.9*; Shiga inhibitor: 46.5*; SARS PLP yeast: -8.3%

How did CCN(C(=O)CSc1ccc(S(=O)(=O)N2CCOCC2)cn1)c1ccccc1 do in these assays?
Pf growth 96h: inconclusive; AMA1 RON2 block: -1.5%; Pf growth 48h: inconclusive; SARS PLP yeast: -2.2%

Results for Cc1nc2c(-c3ccccc3)c(C)nn2c(C)c1CCC(=O)NC(C)CCc1ccco1 (stereo not drawn) ?
Pf growth 96h: 10.4µM*; AMA1 RON2 block: -6.2%; Cycloheximide cs: -4.4; Shiga inhibitor: -13.4; SARS PLP yeast: -2.3%

What do the screens show for `O=C(O)c1cccc(-c2ccccc2)c1O`?
AMA1 RON2 block: -10.8%

Results for Cc1cccc(NC(=O)CCN2CCC(C(N)=O)CC2)c1 ?
Pf growth 96h: 6.57µM*; AMA1 RON2 block: 6.0%; Pf growth 48h: 21.9%; Cycloheximide cs: -3.5; Shiga inhibitor: -23.9; SARS PLP yeast: -0.6%
